This is an account of results in PubChem BioAssay (EPA / NIEHS).

Each structure is given as a SMILES string. Inconclusive results are not listed. Calls of active or inactive are those of the source. Rule for the calls, unless noted: active = hit-call score of the fitted dose curve at least 0.9, where 1 is the maximum; inconclusive = response in the unintended direction; inactive = score below 0.9.

In test [1] the target is Estrogen receptor (Homo sapiens) (UniProt P03372). The test is described as follows: ATG_ERa_TRANS: Attagene TRANS-FACTORIAL HepG2 Assay for human Estrogen Receptor alpha (ERa) (AID 2282970). As to conditions: HepG2 Attagene TRANS ERa GAL4 reporter, mRNA. In a few lines:
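Transfected HepG2 cells carrying GAL4-UAS-driven reporter units were dosed for 24 hours. Total RNA was reverse-transcribed, reporter sequences PCR-amplified, FAM-labelled, HpaI-digested and resolved by capillary electrophoresis. Increases over DMSO control defined activity.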

Test [2] has as its target X-box-binding protein 1 (Homo sapiens) (UniProt P17861). The test is described as follows: ATG_Xbp1_CIS: Attagene CIS-FACTORIAL HepG2 Assay for human X-box Binding Protein 1 (XBP1) (AID 2282972; active = hit-call score of the fitted dose curve at least 0.9, where 1 is the maximum; inactive = score below 0.9). As to conditions: HepG2 XBP1 cis-element reporter, Attagene multiplex; actives raise or lower the signal. In a few lines: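 Read-out: fluorescent reporter mRNA fragments resolved by capillary electrophoresis after RT-PCR. Human HepG2 liver cells carried transfected cis-promoter reporter units and were exposed to chemicals for 24 hours. Gain or loss of signal fitted relative to DMSO baseline.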

Test [3] in a line: ATG_M_19_TRANS: Attagene TRANS-FACTORIAL HepG2 Assay for M19 Transcription Factor (Internal Marker) (AID 2282974). As to conditions: HepG2 Attagene TRANS-FACTORIAL M19 internal marker reporter. The essentials:
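HepG2 cells transiently transfected with multiple GAL4-UAS reporter transcription units were exposed to chemicals for 24 h. Reporter mRNA was read by RT-PCR, 6-FAM primer extension, HpaI digestion and capillary electrophoresis; gain of signal fitted relative to DMSO.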

In test [4] the target is Glucocorticoid receptor (Homo sapiens) (UniProt P04150). The test is described as follows: ATG_GR_TRANS: Attagene TRANS-FACTORIAL HepG2 Assay for human Glucocorticoid Receptor (GR) (AID 2282978).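 Note: activators score as hits since higher reporter transcript over DMSO is fitted.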 As to conditions: HepG2 Attagene TRANS GR reporter, mRNA transcription. The essentials:
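HepG2 cells transiently transfected with multiplexed reporter units in which chimeric NR-GAL4 proteins drive GAL4-UAS reporters; 24 h compound exposure. Reporter mRNA measured by RT-PCR, 6-FAM labelling, HpaI digestion and capillary electrophoresis; gain-of-signal fitted versus DMSO.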

The target of test [5] is Bile acid receptor (Homo sapiens) (UniProt Q96RI1). In words: ATG_FXR_TRANS: Attagene TRANS-FACTORIAL HepG2 Assay for Farnesoid X Receptor (FXR) (AID 2282979).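 Note: hits raise reporter mRNA above DMSO so AC50 marks FXR activation.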 To be noted: HepG2 Attagene TRANS FXR-GAL4 reporter transcription. In a few lines: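 Chimeric FXR-GAL4 activity in transiently transfected human HepG2 liver cells is scored as induction of reporter mRNA after 24 h of dosing. Detection uses RT-PCR with fluorescent labelling and capillary electrophoresis, with DMSO serving as baseline.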
Bile acid receptor (Homo sapiens), sequence (Q96RI1 whole entry, looked up, the tested form may be a part): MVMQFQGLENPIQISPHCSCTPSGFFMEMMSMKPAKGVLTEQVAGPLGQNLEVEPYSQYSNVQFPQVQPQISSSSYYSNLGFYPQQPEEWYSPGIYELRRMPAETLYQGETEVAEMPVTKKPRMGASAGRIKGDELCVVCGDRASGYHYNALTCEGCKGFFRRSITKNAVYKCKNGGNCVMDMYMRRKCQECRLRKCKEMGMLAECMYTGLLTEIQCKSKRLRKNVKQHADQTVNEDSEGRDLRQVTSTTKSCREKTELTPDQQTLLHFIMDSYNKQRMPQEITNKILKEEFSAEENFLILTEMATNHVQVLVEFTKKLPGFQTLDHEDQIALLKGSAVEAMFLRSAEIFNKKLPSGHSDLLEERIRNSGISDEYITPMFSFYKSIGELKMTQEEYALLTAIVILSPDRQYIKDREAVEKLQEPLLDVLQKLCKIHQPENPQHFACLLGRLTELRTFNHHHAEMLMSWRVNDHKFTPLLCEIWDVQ

Test [6] in a line: ATG_GAL4_TRANS: Attagene TRANS-FACTORIAL HepG2 Assay for GAL4 (Internal Marker) (AID 2282976). As to conditions: HepG2 Attagene TRANS GAL4 internal marker reporter. The essentials:
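Fluorescence from capillary electrophoresis of labelled RT-PCR products quantifies reporter mRNA induction after 24 h dosing of HepG2 cells carrying transfected GAL4-UAS reporter transcription units. Vehicle DMSO serves as baseline.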

Test [7] addresses Oxysterols receptor LXR-alpha (Homo sapiens) (UniProt Q13133). The test is described as follows: ATG_LXRa_TRANS: Attagene TRANS-FACTORIAL HepG2 Assay for human Liver X Receptor alpha (LXRa) (AID 2282980). To be noted: HepG2 Attagene TRANS reporter, LXRa transactivation. In a few lines:
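Transient HepG2 transfectants, 24 h dosing, RT-PCR/CE mRNA reporter quantitation; gain-of-signal vs DMSO.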

Test [8] addresses Estrogen-related receptor gamma (Homo sapiens) (UniProt P62508). In words: ATG_ERRg_TRANS: Attagene TRANS-FACTORIAL HepG2 Assay for human Estrogen-Related Receptor gamma (ERRg) (AID 2282977).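 Note: hits increase reporter signal over DMSO so potencies reflect activators.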 As to conditions: HepG2 Attagene TRANS reporter, ERRg transactivation. The essentials:
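Induction of reporter transcripts through a chimeric NR-Gal4 protein is quantified in transfected human HepG2 liver cells after 24 h chemical exposure, using RT-PCR with capillary electrophoresis detection and DMSO as baseline.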

The target in test [9] is Steroid hormone receptor ERR1 (Homo sapiens) (UniProt P11474). In words: ATG_ERRa_TRANS: Attagene TRANS-FACTORIAL HepG2 Assay for human Estrogen-Related Receptor alpha (ERRa) (AID 2282971). As to conditions: HepG2 Attagene TRANS reporter, ERRa transactivation. In a few lines: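 HepG2 cells were transiently transfected with multiple GAL4-UAS reporter units, then dosed with compound for 24 h. Total RNA was reverse-transcribed, reporter cDNA PCR-amplified and fluorescently labelled, and fragments resolved by capillary electrophoresis; induction was compared with DMSO.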
Steroid hormone receptor ERR1 (Homo sapiens), sequence (P11474 whole entry, looked up, the tested form may be a part): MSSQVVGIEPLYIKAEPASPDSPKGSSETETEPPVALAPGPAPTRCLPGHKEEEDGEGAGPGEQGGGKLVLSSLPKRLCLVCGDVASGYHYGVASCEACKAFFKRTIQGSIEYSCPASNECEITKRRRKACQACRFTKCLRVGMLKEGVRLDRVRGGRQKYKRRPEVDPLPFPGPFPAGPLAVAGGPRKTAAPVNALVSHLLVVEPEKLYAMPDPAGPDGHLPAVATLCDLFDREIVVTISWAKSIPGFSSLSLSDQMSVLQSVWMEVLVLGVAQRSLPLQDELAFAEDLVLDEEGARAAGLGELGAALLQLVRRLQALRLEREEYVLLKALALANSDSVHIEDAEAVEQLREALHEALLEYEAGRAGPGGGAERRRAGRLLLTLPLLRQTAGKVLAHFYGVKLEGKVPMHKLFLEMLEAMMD

X-box-binding protein 1 (Homo sapiens), sequence (P17861 whole entry, looked up, the tested form may be a part): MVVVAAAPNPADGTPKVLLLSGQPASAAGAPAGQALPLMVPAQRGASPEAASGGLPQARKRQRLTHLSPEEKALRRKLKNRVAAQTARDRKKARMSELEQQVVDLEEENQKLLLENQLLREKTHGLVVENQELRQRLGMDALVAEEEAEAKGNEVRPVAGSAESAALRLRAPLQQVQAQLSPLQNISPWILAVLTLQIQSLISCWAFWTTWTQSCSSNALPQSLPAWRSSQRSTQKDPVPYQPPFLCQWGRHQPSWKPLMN
Estrogen receptor (Homo sapiens), sequence (P03372 whole entry, looked up, the tested form may be a part): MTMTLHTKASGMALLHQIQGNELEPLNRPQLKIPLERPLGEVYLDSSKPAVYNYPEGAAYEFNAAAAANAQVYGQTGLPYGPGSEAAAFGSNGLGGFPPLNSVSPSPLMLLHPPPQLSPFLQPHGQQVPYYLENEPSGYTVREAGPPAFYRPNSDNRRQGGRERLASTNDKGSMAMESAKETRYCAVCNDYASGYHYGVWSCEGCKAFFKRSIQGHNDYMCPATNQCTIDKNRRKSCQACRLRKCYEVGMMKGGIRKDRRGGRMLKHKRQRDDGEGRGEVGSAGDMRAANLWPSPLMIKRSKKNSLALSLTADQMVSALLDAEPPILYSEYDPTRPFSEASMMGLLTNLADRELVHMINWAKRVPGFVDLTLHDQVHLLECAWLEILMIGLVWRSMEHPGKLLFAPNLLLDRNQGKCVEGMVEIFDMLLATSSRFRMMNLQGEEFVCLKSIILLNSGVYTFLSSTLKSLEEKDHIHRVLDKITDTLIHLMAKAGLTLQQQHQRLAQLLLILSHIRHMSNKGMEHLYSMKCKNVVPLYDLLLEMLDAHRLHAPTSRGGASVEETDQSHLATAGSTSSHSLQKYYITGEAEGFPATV
Glucocorticoid receptor (Homo sapiens), sequence (P04150 whole entry, looked up, the tested form may be a part): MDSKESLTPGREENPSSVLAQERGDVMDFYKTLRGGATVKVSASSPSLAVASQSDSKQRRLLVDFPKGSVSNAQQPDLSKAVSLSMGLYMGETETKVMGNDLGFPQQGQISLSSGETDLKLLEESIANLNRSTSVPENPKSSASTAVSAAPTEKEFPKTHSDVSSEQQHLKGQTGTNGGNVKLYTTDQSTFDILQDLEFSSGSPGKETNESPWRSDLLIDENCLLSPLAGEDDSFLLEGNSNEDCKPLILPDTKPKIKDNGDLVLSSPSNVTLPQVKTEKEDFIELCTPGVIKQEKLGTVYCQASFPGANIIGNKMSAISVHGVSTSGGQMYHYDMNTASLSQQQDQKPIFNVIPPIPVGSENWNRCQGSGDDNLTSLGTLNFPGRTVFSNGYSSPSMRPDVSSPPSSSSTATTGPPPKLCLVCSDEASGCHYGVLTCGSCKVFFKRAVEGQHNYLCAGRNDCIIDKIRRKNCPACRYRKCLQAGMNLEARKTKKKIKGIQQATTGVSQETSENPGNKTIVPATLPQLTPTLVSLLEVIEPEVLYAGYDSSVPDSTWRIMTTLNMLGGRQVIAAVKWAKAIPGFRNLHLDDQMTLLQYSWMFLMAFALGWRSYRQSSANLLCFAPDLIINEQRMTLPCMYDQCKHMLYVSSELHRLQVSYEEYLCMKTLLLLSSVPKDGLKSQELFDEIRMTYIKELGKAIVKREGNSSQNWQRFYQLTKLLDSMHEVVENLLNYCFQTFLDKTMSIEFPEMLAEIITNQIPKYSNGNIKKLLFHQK
Oxysterols receptor LXR-alpha (Homo sapiens), sequence (Q13133 whole entry, looked up): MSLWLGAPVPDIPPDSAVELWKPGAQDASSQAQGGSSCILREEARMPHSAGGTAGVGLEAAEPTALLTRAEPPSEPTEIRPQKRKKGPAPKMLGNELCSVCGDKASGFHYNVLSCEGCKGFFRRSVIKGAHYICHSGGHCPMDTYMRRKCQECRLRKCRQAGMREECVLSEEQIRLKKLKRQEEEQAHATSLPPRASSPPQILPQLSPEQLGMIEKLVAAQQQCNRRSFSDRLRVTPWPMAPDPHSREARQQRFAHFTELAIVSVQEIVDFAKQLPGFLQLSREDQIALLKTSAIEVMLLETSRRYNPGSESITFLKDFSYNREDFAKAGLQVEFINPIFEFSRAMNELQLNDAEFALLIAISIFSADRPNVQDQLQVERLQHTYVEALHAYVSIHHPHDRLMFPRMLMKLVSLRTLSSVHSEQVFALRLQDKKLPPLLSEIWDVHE
Estrogen-related receptor gamma (Homo sapiens), sequence (P62508 whole entry, looked up, the tested form may be a part): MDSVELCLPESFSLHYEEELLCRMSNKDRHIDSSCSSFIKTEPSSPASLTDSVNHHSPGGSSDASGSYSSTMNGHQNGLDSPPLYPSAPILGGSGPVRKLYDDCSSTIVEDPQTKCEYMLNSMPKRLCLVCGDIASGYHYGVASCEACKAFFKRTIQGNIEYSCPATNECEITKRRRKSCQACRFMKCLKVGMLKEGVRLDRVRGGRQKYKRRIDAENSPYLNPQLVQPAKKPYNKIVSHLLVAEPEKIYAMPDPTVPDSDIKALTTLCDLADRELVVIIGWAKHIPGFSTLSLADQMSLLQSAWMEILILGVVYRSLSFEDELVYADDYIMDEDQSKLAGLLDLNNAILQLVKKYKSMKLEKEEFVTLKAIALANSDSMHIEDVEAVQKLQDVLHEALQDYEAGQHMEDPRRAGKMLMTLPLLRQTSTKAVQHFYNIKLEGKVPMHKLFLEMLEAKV

On to `O=C(O)CCC(F)(F)C(F)(F)C(F)(F)C(F)(F)C(F)(F)C(F)(F)F`, for which the concentration at half-maximal activity (AC50) in test [1] was 46.1 µM (active). Further, the molecule was classed as inactive in test [2], in test [3], in test [4] and in test [5].
Consider `CCCCCCCCC1CCC(=O)O1` (centres undefined), for which the result in test [1], in [2], in test [6], in test [4], in test [5] and in [7] was inactive.
`Cc1ccccc1OCC(=O)O`: the molecule was classed as inactive in test [1], in [2], in test [3], in test [4], in test [5] and in test [7].
Consider `CN(Cc1cnc2nc(N)nc(N)c2n1)c1ccc(C(=O)N[C@@H](CCC(=O)O)C(=O)O)cc1`, for which the outcome in test [1], in [2], in test [3] and in [5] was inactive.
`COC(=O)CC(C(C)=O)C(=O)OC` (centres undefined): the result in [1], in test [2] and in test [3] was inactive.
As to `O=C(NCc1ncc(C(F)(F)F)cc1Cl)c1c(Cl)cccc1Cl`, the molecule was called inactive in test [1], in test [2], in test [4], in [5] and in test [7].
For `FC(F)=C(F)C(F)(F)C(F)(F)C(F)(F)C(F)F`, the result in [1], in [2], in test [3], in [8] and in test [5] was inactive.
As for `NCCN`, the outcome in test [1], in test [2] and in test [3] was inactive.
For the molecule `C[C@]12CC[C@@H]3c4ccc(O)cc4CC[C@H]3[C@@H]1CC[C@@H]2OC(=O)CCC1CCCC1`, in [1], the AC50 was 0.0823 µM (active). For the same molecule, the result in test [2], in test [4] and in test [7] was inactive.
`CCCCCCCCCCCCOC(=O)c1cc(O)c(O)c(O)c1`: the values for the half-maximal activity concentration (AC50) in test [1], in test [2] and in test [5] were 11.1 µM (active), 11.1 µM (active) and 45.1 µM (active), respectively. Further, the outcome in test [3] and in test [4] was inactive.
Turning to `O=S(=O)(c1ccc(OCc2ccccc2)cc1)c1ccccc1O`, the call in test [1], in test [4] and in test [5] was inactive. For the same molecule, the AC50 in test [2] is 31 µM (active).
As for `CCOC=O`, the half-maximal activity concentration (AC50) in test [1] is 59.7 µM (active). The call in test [2], in [6], in test [8] and in test [4] was inactive.
As to `O=C1Cc2ccccc2N1c1c(Cl)cccc1Cl`, the concentration at half-maximal activity (AC50) in [1] is 4.59 µM (active). Besides, the call in test [2], in test [3], in [6], in test [4] and in test [5] was inactive.
As for `Oc1ccc(Cc2ccccc2O)cc1`, the AC50 in test [1] was 3.65 µM (active). Further, the molecule was called inactive in test [2], in test [3], in test [4] and in test [5].
With `Oc1c(Cl)ccc(Cl)c1Cl`, the result in [1] and in test [2] was inactive.
Regarding `CCc1cccc(CC)c1N(COC)C(=O)CS(=O)(=O)O`, the molecule was classed as inactive in test [1], in test [2], in [3], in test [6], in test [8] and in test [4]. In addition, the result in test [5] was inactive.
Turning to `CCCCCCCC(OC)OC`, the molecule was called inactive in test [1], in test [2], in test [4] and in test [5].
Turning to `CCCCC(CC)C(=O)OCCOCCOCCOCCOC(=O)C(CC)CCCC` (centres undefined), the call in test [1], in test [2], in [3], in test [6] and in test [8] was inactive.
Regarding `OCC1CCC(CO)CC1` (centres undefined), the call in test [1], in test [2], in [4], in [5] and in test [7] was inactive.
For `CN(C)CCOC(c1ccccc1)c1ccccc1`, the call in test [1], in [2], in test [4] and in test [7] was inactive.
For the molecule `CCOC(=O)c1nc(C(Cl)(Cl)Cl)n(-c2ccc(Cl)cc2Cl)n1`, the values for the AC50 in [1] and in test [2] were 25.7 µM (active) and 178 µM (active), respectively. Also, the molecule was classed as inactive in test [6] and in [5].
For the molecule `Oc1c(Cl)cc(Cl)cc1Sc1cc(Cl)cc(Cl)c1O`, the molecule was classed as inactive in [1], in test [8], in test [4] and in test [5]. In [2], the AC50 was 1.45 µM (active).
For `CCCCc1oc2ccccc2c1C(=O)c1cc(I)c(OCCN(CC)CC)c(I)c1`, the outcome in [1], in [3], in test [8], in test [4], in test [5] and in test [7] was inactive. Moreover, the AC50 in [2] is 26.4 µM (active).
As for `O=C1c2ccc(O)c(O)c2C(=O)c2c(O)ccc(O)c21`, the AC50 in test [1] was 4.53 µM (active). The molecule was classed as inactive in [2], in test [8], in test [5] and in test [7].
For the molecule `O=CC(F)(F)C(F)(F)C(F)(F)F`, the molecule was classed as inactive in test [1], in [2], in test [3], in [6], in test [4] and in test [5]. The result in test [7] was inactive.
With `CCCCCCCCCC=CCC1CC(=O)OC1=O` (centres undefined), the outcome in [1] and in test [2] was inactive.
As to `C=CC(=O)OCC(CO)(COCC(COC(=O)C=C)(COC(=O)C=C)COC(=O)C=C)COC(=O)C=C`, the call in test [1] and in [4] was inactive. Further, in test [2], the AC50 was 2.87 µM (active).
Turning to `CC(C)(c1ccc(Oc2ccc(N)cc2)cc1)c1ccc(Oc2ccc(N)cc2)cc1`, the call in [1], in test [2], in test [3] and in [6] was inactive. Also, the AC50 in test [7] was 3.21 µM (active).
Turning to `COC(=O)C(F)(F)C(F)(F)C(F)(F)F`, the call in test [1], in test [2], in test [3], in [6] and in [4] was inactive.
As for `O=C(OC(=O)C(F)(F)C(F)(F)F)C(F)(F)C(F)(F)F`, the call in test [1], in [2], in test [3], in [5] and in test [7] was inactive.
For `CCc1ccccc1O`, the molecule was classed as inactive in test [1], in test [2], in test [3], in test [4] and in test [5].
With `CC(=O)Nc1ccc(O)cc1`, the call in test [2] was inactive.
For `Nc1ccn([C@@H]2O[C@H](CO)[C@@H](O)C2O)c(=O)n1` (some centres undefined), the result in test [9], in [2], in test [3], in test [6], in [4] and in test [5] was inactive.
On to `CC1=NN(c2ccccc2)C(=O)C1`, for which the outcome in [2], in test [3], in test [4] and in test [5] was inactive.
Regarding `CCCCC=O`, the molecule was classed as inactive in test [2], in test [4] and in [5].
In the case of `CC(O)COc1ccccc1` (centres undefined), the result in test [2], in [3], in test [4], in [5] and in [7] was inactive.
For `Brc1ccc(Oc2ccc(Br)cc2Br)cc1`, the call in test [9], in test [2], in test [3], in test [5] and in test [7] was inactive.
With `CCCCCCCCCCCCCCC`, the molecule was classed as inactive in [2], in test [3], in test [6] and in [4].
As to `Cc1[nH]nc2c1N=C(c1ccccc1Cl)c1cc([N+](=O)[O-])ccc1N2`, the result in test [2], in test [3], in test [4], in [5] and in test [7] was inactive.
